# The sample as a whole holds a higher share of hits than the screen did.
# GBA activity up = enhancers of human beta-glucosidase activity in Gaucher fibroblasts; P04062; L444P Gaucher fibroblasts, 4-MU-glucoside fluorescence, 3 days; activation, % at 10 µM; 30,000 compounds, 0.44% hits; AID 784; in the data active = activation above about 65%;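 also: 0% = vehicle wells and 100% = positive control wells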
# Target sequence (P04062 whole entry L483P): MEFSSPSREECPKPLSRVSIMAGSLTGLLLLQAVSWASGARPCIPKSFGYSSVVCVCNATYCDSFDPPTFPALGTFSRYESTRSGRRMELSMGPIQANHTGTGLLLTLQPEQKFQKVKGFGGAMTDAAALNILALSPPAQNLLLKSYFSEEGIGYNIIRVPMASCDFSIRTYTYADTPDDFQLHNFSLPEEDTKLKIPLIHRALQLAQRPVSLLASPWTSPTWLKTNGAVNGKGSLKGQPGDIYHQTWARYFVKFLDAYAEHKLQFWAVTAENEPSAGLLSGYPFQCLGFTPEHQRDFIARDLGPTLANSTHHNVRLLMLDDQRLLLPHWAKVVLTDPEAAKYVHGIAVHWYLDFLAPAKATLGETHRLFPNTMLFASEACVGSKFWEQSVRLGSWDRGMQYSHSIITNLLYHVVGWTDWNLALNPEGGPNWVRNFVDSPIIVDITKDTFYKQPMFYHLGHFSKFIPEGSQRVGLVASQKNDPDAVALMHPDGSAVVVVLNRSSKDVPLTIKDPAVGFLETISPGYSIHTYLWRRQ
# * marks the source's active call; other numbers are inactive results.
SMILES,GBA activity up
COc1ccc(NC(=O)CN2CCN(S(=O)(=O)c3ccc(C(C)C)cc3)CC2)cc1OC,65.8*
N=c1sccn1CC(=O)Nc1ccccc1-c1ccccc1,-47.5
Cc1ccccc1OCC(=O)N(Cc1cccs1)C1CCS(=O)(=O)C1 (configuration not stated),146.7*
Cc1ccn2cc(C(=O)Nc3ccccc3N3CCOCC3)nc2c1,91.6*
Cc1ccccc1CS(=O)(=O)Cc1ccc(C(=O)NCc2ccco2)o1,170.7*
O=C(O)c1[nH]nc2c1COc1ccccc1-2,-23.3
COc1cccc(/C=N/n2c(C)c3c(C)nnc(C)c3c2C)c1O,8.1
C=C(C)c1cccc(C(C)(C)NC(=O)NCCCn2ccnc2)c1,-15.8
O=C1CN(C(=O)c2ccc(Br)o2)C(c2ccc(F)cc2)c2cc(F)ccc2N1 (configuration not stated),40.4
O=S(=O)(NC1CCCC1)c1cccc(S(=O)(=O)N2CCC(n3nnc4ccccc43)CC2)c1,-15.5
CCCCN(C)CCn1c(=S)[nH]c2ccc(N3CCOCC3)cc2c1=O,57.8
CCN(C(=O)CCN1C(=O)c2ccccc2C1=O)C1CCCCC1,4.4
CCOC(=O)Cn1cc(C(=O)c2cccs2)c2ccccc21,-11.5
COc1ccc(CCNC(=O)CN2C(=O)c3ccccc3S2(=O)=O)cc1,6.3
Cc1ccc2c(c1)[C@H]1OCC[C@H]1[C@@H](c1ccncc1)N2,72.0*
CCC1C(=O)N=C(SCC(=O)Nc2cccc3ccccc23)NC1=O (configuration not stated),3.7
Cc1ccc2c(c1)C1C=CCC1C(C(=O)O)N2 (configuration not stated),10.1
CC(=O)N1C2CCCCC2S[C@H]2CCCCC21 (some centres not stated),-6.2
Cn1cc(/C(Cc2ccccc2)=N\O)c2ccccc21,4.0
CCC(C)n1cnc2c(c1=O)c1nc3ccccc3nc1n2Cc1ccc2c(c1)OCO2 (configuration not stated),82.6*
C=CCn1c(-c2ccco2)n[nH]c1=S,5.8
C=CCN(C(=O)Cn1nnc2ccccc21)C(C(=O)NCCOC)c1ccc(OC)cc1OC (configuration not stated),93.0*
O=C(CCCNS(=O)(=O)c1cccc2nsnc12)NCc1ccc(Cl)cc1,-35.5
COc1ccc2cc3cc(C(=O)NCCc4ccc(OC)c(OC)c4)oc3nc2c1,-50.5
O=C(c1cc2c(=O)oc3ccccc3c2s1)N1CCN(c2ncccn2)CC1,-59.6
SMILES,GBA activity up
CC(C)c1ccc(NC(=O)CSc2nc3c(c(=O)[nH]2)CCC3)cc1,1.1
CC(C)Oc1cccc(C(=O)Nc2ccccc2N2CCOCC2)c1,65.2*
CCOC(=O)c1ccc(NC(=O)CSc2nnc(C)n2-c2ccccc2)cc1,9.1
CCOc1cc2[nH]c(=O)n(CC3CCC(C(=O)NC(C)CC)CC3)c(=O)c2cc1OCC (configuration not stated),-8.7
CN=C1SC(CC(=O)Nc2sc(C)c(C)c2C(=O)OC)C(=O)N1C (configuration not stated),-13.6
CN1C(=S)SC(C)(C)C1(C)NO (configuration not stated),10.2
O=C(CN1C(=O)c2ccccc2S1(=O)=O)NCCSC1CCCCC1,811.6*
Cc1ccc(C(=O)CSc2nnc(-c3cccnc3)n2N)cc1,-20.0
COc1cccc(C2NC(=O)NC(C)=C2C(=O)OCCSC)c1OC (configuration not stated),-4.9
COc1ccccc1NC(=O)C1=C(C)Nc2nnnn2C1c1ccncc1 (configuration not stated),-12.6
O=C(NCCCn1ccnc1)Nc1ccc(Cl)c(Cl)c1,-3.0
Cc1cc2nnc(SCC(=O)NCc3ccco3)n2c2ccccc12,-12.6
CC(C)(C)N1C(=O)c2ccc(C(=O)O)cc2C1=O,7.3
Cc1ccccc1CS(=O)(=O)Cc1ccc(C(=O)NCCCN2CCCC2=O)o1,13.4
Cc1nnc(SCC(=O)NC(C)(C)C)n1CCc1ccccc1,-6.9
O=C(CN1CCCCCC1)NCCc1ccc(F)cc1,-13.2
COc1ccc(OC)c(NS(=O)(=O)Cc2ccccc2)c1,16.2
CCOc1ncccc1C(=O)NCC1COc2ccccc2O1 (configuration not stated),5.0
COC(=O)CC1Sc2ccccc2NC1=O (configuration not stated),-22.0
CC1=C(C(=O)Nc2ccccc2C)C(c2ccc(C)o2)N2C(=O)CSC2=N1 (configuration not stated),-13.4
COc1ccc(-c2cc3nc(C)c(CCC(=O)N4CCCCC4)c(C)n3n2)c(OC)c1,-51.6
COC(=O)CN1CCN(C(=O)c2ccc(F)cc2)c2ccccc2C1,106.0*
CNC(=O)CN(c1cccc2ccccc12)S(C)(=O)=O,-30.8
CCCc1nc2ccccc2n2cc3c(=O)n(C)c(=O)n(C)c3c12,-12.3
O=C(c1ccccc1OCc1ccccc1Br)N1CCN(c2ncccn2)CC1,-8.9
SMILES,GBA activity up
COc1ccccc1CC(=O)NCC1CCCO1 (configuration not stated),9.6
CC1=C(C(=O)Nc2cccnc2)C(c2ccncc2)n2nnnc2N1 (configuration not stated),69.9*
COc1ccc2cc3cc(C(=O)NCCN4CCN(Cc5ccccc5)CC4)oc3nc2c1,22.1
Cc1ccc(S(=O)(=O)N(C)CC(=O)N2CCCc3ccccc32)cc1,-23.1
CCn1c(=S)sc2nc(C)sc21,-16.8
Cc1cc(N2CCN(C3CCCC3)CC2)n2nc(C)c(-c3ccccc3)c2n1,8.3
COCCNC(=O)C(c1ccccc1)N(CCOC)C(=O)Cn1nnc2ccccc21 (configuration not stated),-7.0
CC1=C(C(N)=O)C(c2cccnc2)n2nc(-c3cccc(C)c3)nc2N1 (configuration not stated),27.4
COc1ccccc1N1CCN(C(=O)CN(c2ccccc2OC)S(=O)(=O)c2ccccc2)CC1,-44.9
CCc1noc2c1/C(=N\O)CC(c1ccccc1)C2 (configuration not stated),-3.0
COc1ccccc1C(=O)N(Cc1cccs1)C1CCS(=O)(=O)C1 (configuration not stated),-21.2
CCNC(=O)c1cc2c(=O)n3cccc(C)c3nc2n1C,-17.6
Cc1ccc2c(c1)C1OCCC1C1N2C(=O)C2C(C(=O)O)C3C=CC21O3 (configuration not stated),-45.9
COc1ccc(S(=O)(=O)N2CCc3ccccc32)cc1C(=O)OCc1nnc(-c2ccccc2)o1,4.4
O=S(=O)(NC1CC1)c1cccc(S(=O)(=O)N2CCCC2)c1,-16.7
COc1ccc(OC)c(CCNC(=O)CS(=O)(=O)Cc2nc(-c3ccccc3C)oc2C)c1,-8.2
Cc1c(Cl)cccc1N(CC(=O)O)S(C)(=O)=O,87.6*
Cc1c(Cl)cccc1N(CC(=O)N1CCCCCC1)S(C)(=O)=O,-9.3
O=S(=O)(NC1c2cccc3cccc(c23)C1N1CCN(CCO)CC1)c1ccccc1 (configuration not stated),-22.0
COc1ccccc1C1CC(c2ccc(C)cc2)Nc2ncnn21 (configuration not stated),-17.2
COc1ccc(C)cc1NC(=O)CN1CCN(S(=O)(=O)c2ccc(C(C)C)cc2)CC1,20.9
COc1ccc(CNC(=O)CCCNS(=O)(=O)c2cccc3nonc23)cc1,183.0*
C/C(N)=C(/C#N)C(=O)CSc1nnnn1-c1ccc(C)cc1,-36.2

# Bioassay records deposited in PubChem BioAssay by The Scripps Research Institute Molecular Screening Center.
